The values that follow come from article PMC7862700, “An all-to-all approach to the identification of sequence-specific readers for epigenetic DNA modifications on cytosine”.

Common to all, as to assay: DAPPL (digital affinity profiling via proximity ligation, sequencing); 10 mM Tris-HCl pH 7.5, 50 mM NaCl, 1 mM DTT, 4% glycerol, room temperature, 30 min; GST-TFs on glutathione beads, 16-mer random dsDNA library, 0.1% formaldehyde crosslink after washing; high values mean tight binding
Experiment [1] has as its target T1, FLI1 (Homo sapiens, UniProt Q01543 1-452).
T1 sequence: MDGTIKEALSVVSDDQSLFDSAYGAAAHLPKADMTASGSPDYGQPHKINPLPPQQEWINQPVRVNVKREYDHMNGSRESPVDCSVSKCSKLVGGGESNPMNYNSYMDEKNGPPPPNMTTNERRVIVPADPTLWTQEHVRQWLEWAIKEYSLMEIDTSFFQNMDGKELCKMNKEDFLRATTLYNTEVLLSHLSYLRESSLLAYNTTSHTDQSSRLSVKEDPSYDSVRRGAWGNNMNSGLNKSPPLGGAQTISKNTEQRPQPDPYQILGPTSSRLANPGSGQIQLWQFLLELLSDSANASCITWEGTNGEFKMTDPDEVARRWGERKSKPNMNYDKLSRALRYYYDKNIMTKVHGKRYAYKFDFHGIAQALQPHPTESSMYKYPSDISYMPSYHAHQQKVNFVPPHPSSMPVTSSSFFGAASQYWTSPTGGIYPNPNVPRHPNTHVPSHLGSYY
Particulars: protein: recombinant; tags: N-terminal GST; dsDNA, one strand shown. A digest of the protocol: (§1)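 Pools were built from human transcription factors expressed in yeast as GST fusions, captured on glutathione beads and DNA-barcoded, along with a tag-only sample. Incubation with 200 nmole of a 16-mer random double-stranded DNA library lasted 30 min at room temperature in Tris/NaCl/DTT/glycerol buffer, and was followed by washing, 0.1% formaldehyde crosslinking, proximity ligation, PCR amplification and Illumina NextSeq500 sequencing. Binding signal is the quotient of each hexamer's read frequency for a factor and its frequency for the tag-only sample.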

Experiment [2] concerns the target T2, ELK1 (Homo sapiens, UniProt P19419 1-428).
T2 sequence: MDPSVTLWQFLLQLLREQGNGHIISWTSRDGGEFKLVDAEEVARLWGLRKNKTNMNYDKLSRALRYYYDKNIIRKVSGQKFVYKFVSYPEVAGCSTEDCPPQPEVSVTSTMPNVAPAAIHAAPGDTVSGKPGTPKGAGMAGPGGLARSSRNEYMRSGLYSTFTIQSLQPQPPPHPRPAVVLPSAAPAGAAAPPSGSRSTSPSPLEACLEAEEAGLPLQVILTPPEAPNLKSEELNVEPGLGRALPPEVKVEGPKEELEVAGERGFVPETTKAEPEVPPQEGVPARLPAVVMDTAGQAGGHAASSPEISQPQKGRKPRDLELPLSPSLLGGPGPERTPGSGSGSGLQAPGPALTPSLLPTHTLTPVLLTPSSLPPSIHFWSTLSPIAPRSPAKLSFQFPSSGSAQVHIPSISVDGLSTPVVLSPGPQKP
Particulars: protein: recombinant; tags: N-terminal GST; dsDNA, one strand shown. An outline of the steps: as §1

In experiment [3] the target is T3, GABPA (Homo sapiens, UniProt Q06546 1-454).
T3 sequence: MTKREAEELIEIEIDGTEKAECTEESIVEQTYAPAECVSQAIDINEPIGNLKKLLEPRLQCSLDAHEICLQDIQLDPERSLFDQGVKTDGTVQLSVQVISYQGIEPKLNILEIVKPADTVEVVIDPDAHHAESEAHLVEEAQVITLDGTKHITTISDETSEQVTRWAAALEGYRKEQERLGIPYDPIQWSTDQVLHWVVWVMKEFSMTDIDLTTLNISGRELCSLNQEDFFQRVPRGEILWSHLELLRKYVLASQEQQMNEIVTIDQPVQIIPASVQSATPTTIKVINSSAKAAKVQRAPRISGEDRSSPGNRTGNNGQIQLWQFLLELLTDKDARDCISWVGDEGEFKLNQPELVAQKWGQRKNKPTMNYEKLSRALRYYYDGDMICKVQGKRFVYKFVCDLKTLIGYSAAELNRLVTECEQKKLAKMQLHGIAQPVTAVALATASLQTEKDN
The conditions noted are these: protein: recombinant; tags: N-terminal GST; dsDNA, one strand shown. A digest of the protocol: as §1

Experiment [4] addresses T4, ERG (Homo sapiens, UniProt P11308 1-479).
T4 sequence: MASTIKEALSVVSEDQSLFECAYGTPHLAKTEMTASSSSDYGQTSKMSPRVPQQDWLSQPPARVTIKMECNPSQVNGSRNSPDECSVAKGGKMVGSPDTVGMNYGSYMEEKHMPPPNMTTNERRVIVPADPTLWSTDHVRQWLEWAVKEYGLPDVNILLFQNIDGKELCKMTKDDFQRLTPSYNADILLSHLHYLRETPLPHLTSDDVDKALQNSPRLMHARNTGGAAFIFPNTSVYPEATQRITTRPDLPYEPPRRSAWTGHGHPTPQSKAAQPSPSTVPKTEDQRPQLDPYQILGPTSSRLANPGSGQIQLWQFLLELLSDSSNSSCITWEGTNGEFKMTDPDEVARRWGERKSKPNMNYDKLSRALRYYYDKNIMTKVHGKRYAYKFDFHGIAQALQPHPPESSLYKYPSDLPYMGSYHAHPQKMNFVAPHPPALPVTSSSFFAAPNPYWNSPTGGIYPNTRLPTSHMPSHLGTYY
The conditions noted are these: protein: recombinant; tags: N-terminal GST; dsDNA, one strand shown. An outline of the steps:
as §1

The target of experiment [5] is ELF1 (Homo sapiens, UniProt P32519 1-619). Particulars: protein: recombinant; tags: N-terminal GST; dsDNA, one strand shown. An outline of the steps: as §1
Experiment [6] addresses T5, EHF (Homo sapiens, UniProt Q9NZC4 1-300).
T5 sequence: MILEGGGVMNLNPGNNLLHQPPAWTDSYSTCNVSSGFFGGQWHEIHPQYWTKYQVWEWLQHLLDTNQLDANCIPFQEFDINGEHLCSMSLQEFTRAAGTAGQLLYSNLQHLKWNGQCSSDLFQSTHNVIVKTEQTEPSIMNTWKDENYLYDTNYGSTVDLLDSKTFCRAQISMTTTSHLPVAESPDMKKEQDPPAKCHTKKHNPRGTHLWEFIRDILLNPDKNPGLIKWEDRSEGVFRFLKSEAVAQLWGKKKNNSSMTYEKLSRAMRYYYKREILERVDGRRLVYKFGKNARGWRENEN
The conditions noted are these: protein: recombinant; tags: N-terminal GST; dsDNA, one strand shown. An outline of the steps: as §1

The target in experiment [7] is SPI1 (Homo sapiens, UniProt P17947 1-270). The conditions noted are these: protein: recombinant; tags: N-terminal GST; dsDNA, one strand shown. An outline of the steps: as §1
The target in experiment [8] is SPIB (Homo sapiens, UniProt Q01892 1-262). The conditions noted are these: protein: recombinant; tags: N-terminal GST; dsDNA, one strand shown. An outline of the steps: as §1
Experiment [9] addresses T6, ELK3 (Homo sapiens, UniProt P41970 1-407).
T6 sequence: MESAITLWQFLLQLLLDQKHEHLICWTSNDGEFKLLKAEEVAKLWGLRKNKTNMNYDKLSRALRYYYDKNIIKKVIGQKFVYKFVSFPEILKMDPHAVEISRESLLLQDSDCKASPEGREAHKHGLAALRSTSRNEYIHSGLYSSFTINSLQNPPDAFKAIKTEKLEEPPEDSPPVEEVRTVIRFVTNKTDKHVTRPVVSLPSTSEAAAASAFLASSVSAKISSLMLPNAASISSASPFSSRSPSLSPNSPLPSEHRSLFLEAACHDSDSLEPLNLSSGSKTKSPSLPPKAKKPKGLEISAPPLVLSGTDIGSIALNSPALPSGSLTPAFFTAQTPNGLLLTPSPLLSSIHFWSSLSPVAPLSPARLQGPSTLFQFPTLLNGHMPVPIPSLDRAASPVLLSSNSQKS
The conditions noted are these: protein: recombinant; tags: N-terminal GST; dsDNA, one strand shown. A digest of the protocol: as §1

Experiment [10] has as its target T7, FEV (Homo sapiens, UniProt Q99581 1-238).
T7 sequence: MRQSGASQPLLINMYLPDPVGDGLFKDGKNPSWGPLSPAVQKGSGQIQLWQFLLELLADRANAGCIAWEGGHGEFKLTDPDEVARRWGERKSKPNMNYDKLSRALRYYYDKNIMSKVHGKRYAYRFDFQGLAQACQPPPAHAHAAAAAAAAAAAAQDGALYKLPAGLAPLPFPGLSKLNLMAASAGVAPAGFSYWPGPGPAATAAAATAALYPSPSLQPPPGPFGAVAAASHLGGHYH
Particulars: protein: recombinant; tags: N-terminal GST; dsDNA, one strand shown. An outline of the steps:
as §1

Experiment [11] concerns the target ETV5 (Homo sapiens, UniProt P41161 1-510). The conditions noted are these: protein: recombinant; tags: N-terminal GST; dsDNA, one strand shown. A digest of the protocol: as §1
For experiment [12], the target named is HSF1 (Homo sapiens, UniProt Q00613 1-529). The conditions noted are these: protein: recombinant; tags: N-terminal GST; chain copies: 3; dsDNA, one strand shown. An outline of the steps:
as §1

Experiment [13] addresses T8, SPIC (Homo sapiens, UniProt Q8N5J4 1-248).
T8 sequence: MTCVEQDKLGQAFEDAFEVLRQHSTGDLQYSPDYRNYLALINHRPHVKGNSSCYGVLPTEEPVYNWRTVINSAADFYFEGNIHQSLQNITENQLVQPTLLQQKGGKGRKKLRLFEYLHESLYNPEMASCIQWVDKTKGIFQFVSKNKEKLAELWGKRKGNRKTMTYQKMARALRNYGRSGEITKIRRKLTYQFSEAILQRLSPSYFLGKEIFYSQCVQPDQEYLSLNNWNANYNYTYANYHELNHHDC
The conditions noted are these: protein: recombinant; tags: N-terminal GST; dsDNA, one strand shown. An outline of the steps:
as §1

The target in experiment [14] is ELF4 (Homo sapiens, UniProt Q99607 1-663). Particulars: protein: recombinant; tags: N-terminal GST; dsDNA, one strand shown. A digest of the protocol:
as §1

Experiment [15] has as its target T9, ELK4 (Homo sapiens, UniProt P28324-2 1-405).
T9 sequence: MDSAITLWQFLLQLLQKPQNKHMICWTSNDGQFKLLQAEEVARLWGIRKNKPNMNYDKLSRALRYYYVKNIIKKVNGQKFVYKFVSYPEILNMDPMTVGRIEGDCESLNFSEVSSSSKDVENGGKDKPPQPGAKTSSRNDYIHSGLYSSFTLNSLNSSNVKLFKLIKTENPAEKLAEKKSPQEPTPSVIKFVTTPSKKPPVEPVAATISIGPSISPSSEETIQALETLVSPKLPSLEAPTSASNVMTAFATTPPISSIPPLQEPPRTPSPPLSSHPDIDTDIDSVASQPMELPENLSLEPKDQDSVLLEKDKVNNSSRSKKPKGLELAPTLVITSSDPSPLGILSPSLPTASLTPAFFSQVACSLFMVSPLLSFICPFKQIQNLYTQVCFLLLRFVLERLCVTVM
Particulars: protein: recombinant; tags: N-terminal GST; dsDNA, one strand shown. A digest of the protocol:
as §1

Experiment [16] concerns the target T10, ETV2 (Homo sapiens, UniProt O00321 1-342).
T10 sequence: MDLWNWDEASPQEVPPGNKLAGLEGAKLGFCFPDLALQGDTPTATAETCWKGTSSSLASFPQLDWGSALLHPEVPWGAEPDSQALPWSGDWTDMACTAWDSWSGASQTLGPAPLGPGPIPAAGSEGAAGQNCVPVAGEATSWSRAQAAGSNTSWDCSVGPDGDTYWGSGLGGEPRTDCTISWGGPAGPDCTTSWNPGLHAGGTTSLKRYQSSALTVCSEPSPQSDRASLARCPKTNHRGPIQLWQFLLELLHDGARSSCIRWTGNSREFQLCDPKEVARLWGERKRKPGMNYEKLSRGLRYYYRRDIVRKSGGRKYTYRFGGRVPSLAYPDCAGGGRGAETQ
Particulars: protein: recombinant; tags: N-terminal GST; dsDNA, one strand shown. An outline of the steps: as §1

Experiment [17] concerns the target T11, ELF3 (Homo sapiens, UniProt P78545 1-371).
T11 sequence: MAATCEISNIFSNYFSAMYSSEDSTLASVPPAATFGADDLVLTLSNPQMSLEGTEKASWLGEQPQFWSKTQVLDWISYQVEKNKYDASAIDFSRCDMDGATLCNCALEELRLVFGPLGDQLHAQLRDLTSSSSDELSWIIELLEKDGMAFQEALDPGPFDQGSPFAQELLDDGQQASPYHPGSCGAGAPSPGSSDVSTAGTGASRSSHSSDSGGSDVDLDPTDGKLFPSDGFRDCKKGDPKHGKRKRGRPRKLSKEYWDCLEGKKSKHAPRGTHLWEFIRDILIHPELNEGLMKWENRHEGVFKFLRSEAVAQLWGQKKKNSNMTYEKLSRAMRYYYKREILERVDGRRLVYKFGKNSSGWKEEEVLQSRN
Particulars: protein: recombinant; tags: N-terminal GST; dsDNA, one strand shown. A digest of the protocol: as §1

Experiment [18] addresses ETV1 (Homo sapiens, UniProt P50549 1-477). The conditions noted are these: protein: recombinant; tags: N-terminal GST; dsDNA, one strand shown. A digest of the protocol:
as §1

Chain of ELF4 (Q99607 whole entry): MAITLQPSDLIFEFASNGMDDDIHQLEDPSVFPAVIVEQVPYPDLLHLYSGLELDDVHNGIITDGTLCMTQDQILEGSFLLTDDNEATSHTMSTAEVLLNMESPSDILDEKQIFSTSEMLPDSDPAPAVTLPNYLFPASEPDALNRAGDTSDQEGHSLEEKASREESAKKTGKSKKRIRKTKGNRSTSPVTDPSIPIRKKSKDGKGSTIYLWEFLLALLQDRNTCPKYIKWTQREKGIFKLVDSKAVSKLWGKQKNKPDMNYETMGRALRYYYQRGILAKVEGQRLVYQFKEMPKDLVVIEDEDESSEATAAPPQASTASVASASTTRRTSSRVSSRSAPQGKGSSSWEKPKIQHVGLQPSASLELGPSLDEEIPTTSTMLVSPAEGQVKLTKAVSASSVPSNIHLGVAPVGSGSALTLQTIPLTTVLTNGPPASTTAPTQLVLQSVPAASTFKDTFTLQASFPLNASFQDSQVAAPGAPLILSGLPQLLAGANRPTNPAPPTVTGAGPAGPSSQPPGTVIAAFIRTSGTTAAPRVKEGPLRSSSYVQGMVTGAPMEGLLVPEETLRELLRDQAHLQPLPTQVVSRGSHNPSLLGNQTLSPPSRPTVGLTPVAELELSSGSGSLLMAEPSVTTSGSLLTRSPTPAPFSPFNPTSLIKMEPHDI
Chain of ELF1 (P32519 whole entry): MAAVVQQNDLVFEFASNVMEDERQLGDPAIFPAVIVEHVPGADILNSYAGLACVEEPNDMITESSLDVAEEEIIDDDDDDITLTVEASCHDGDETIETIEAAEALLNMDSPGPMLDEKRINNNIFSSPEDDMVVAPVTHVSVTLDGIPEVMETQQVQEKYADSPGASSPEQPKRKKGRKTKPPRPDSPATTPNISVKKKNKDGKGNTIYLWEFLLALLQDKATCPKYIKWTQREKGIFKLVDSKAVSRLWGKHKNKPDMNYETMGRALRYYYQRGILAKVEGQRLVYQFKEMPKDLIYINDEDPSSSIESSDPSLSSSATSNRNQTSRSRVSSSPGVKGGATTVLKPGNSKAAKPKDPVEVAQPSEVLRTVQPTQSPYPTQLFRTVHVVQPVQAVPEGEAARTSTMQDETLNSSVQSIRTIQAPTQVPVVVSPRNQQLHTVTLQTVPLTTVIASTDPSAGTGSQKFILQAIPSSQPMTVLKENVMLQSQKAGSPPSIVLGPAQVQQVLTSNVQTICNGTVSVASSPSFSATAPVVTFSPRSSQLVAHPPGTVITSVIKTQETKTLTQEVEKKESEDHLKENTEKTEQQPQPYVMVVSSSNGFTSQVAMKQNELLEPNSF
Chain of HSF1 (Q00613 whole entry): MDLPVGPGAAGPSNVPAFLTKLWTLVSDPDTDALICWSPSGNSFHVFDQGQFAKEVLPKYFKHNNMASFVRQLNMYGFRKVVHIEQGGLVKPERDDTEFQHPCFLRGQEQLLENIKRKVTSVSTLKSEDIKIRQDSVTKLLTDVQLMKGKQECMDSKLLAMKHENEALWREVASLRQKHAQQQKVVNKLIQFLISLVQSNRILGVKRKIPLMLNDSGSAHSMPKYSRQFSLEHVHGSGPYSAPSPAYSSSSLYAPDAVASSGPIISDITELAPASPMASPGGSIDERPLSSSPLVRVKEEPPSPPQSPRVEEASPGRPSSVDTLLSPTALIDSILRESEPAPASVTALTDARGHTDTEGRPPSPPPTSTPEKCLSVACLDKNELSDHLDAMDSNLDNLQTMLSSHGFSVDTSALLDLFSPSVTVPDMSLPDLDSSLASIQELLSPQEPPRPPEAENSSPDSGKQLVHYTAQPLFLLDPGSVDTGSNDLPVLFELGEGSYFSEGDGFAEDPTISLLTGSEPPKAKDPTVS
Chain of ETV1 (P50549 whole entry): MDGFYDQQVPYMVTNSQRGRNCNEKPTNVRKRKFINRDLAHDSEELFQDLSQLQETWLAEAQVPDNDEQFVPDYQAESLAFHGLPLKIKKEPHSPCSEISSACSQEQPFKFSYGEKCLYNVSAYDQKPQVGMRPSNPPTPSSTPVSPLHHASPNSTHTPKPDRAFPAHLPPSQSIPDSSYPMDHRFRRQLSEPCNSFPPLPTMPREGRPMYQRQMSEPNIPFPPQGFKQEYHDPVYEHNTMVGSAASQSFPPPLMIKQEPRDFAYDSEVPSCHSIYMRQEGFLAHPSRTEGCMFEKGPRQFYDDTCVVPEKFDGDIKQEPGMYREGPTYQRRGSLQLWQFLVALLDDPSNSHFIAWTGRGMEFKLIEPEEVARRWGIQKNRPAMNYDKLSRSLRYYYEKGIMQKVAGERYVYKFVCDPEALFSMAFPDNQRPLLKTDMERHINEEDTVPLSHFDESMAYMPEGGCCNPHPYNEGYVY
Chain of SPIB (Q01892 whole entry): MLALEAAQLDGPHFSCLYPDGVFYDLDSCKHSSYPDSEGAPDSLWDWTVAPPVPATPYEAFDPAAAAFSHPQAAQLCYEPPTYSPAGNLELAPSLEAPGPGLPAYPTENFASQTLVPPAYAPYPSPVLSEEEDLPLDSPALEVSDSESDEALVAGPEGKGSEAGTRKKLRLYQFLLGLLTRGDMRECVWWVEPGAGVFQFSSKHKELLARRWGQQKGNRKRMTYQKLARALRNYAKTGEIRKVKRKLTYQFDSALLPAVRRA
Chain of ETV5 (P41161 whole entry): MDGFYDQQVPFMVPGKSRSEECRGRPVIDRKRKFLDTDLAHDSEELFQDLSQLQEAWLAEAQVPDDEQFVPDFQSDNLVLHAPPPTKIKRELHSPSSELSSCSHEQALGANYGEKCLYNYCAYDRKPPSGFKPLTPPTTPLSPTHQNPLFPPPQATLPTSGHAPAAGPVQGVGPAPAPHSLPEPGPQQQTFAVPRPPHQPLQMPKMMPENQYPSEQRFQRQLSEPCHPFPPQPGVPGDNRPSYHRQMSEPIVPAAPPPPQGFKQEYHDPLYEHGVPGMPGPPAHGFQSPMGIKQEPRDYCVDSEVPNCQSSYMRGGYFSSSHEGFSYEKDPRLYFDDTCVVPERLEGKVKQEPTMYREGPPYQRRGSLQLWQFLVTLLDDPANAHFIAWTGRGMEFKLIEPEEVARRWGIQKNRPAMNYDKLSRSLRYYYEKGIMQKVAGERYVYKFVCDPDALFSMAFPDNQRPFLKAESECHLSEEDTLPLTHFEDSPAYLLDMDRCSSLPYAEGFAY

As for CGCCGA, the binding signal in experiment [1] was 1.19 fold enrichment (6-mer frequency, TF over GST control); in experiment [2] it was 1.2 fold enrichment (6-mer frequency, TF over GST control); in [3], 1.26 fold enrichment (6-mer frequency, TF over GST control); in experiment [4] it was 1.1 fold enrichment (6-mer frequency, TF over GST control); in [5] it was 1.19 fold enrichment (6-mer frequency, TF over GST control); in experiment [6], 1.22 fold enrichment (6-mer frequency, TF over GST control). For the same sequence, the binding signal in experiment [7] was 1.16 fold enrichment (6-mer frequency, TF over GST control); in experiment [8] it was 1.18 fold enrichment (6-mer frequency, TF over GST control); in experiment [9], 1.22 fold enrichment (6-mer frequency, TF over GST control); in experiment [10], 1.21 fold enrichment (6-mer frequency, TF over GST control); in [11], 1.13 fold enrichment (6-mer frequency, TF over GST control); in experiment [12], 1.2 fold enrichment (6-mer frequency, TF over GST control). Besides, the binding signal is 1.18 fold enrichment (6-mer frequency, TF over GST control) in experiment [13]; 1.26 fold enrichment (6-mer frequency, TF over GST control) in [14]; 1.28 fold enrichment (6-mer frequency, TF over GST control) in [15]; 1.16 fold enrichment (6-mer frequency, TF over GST control) in experiment [16]; 1.03 fold enrichment (6-mer frequency, TF over GST control) in experiment [17]; 1.15 fold enrichment (6-mer frequency, TF over GST control) in experiment [18].
